The whole screen tested about 310,000 compounds, of which about 14,000 (4.5%) showed an effect of 50% or more. Effects have a minus sign here. The full list was thinned out, with strong results kept by preference.
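Also: peak tail current of the secondary pulse compared with the same well before compound.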

Sequence of human ether-à-go-go-related gene (hERG) potassium channel (Q12809 whole entry, looked up): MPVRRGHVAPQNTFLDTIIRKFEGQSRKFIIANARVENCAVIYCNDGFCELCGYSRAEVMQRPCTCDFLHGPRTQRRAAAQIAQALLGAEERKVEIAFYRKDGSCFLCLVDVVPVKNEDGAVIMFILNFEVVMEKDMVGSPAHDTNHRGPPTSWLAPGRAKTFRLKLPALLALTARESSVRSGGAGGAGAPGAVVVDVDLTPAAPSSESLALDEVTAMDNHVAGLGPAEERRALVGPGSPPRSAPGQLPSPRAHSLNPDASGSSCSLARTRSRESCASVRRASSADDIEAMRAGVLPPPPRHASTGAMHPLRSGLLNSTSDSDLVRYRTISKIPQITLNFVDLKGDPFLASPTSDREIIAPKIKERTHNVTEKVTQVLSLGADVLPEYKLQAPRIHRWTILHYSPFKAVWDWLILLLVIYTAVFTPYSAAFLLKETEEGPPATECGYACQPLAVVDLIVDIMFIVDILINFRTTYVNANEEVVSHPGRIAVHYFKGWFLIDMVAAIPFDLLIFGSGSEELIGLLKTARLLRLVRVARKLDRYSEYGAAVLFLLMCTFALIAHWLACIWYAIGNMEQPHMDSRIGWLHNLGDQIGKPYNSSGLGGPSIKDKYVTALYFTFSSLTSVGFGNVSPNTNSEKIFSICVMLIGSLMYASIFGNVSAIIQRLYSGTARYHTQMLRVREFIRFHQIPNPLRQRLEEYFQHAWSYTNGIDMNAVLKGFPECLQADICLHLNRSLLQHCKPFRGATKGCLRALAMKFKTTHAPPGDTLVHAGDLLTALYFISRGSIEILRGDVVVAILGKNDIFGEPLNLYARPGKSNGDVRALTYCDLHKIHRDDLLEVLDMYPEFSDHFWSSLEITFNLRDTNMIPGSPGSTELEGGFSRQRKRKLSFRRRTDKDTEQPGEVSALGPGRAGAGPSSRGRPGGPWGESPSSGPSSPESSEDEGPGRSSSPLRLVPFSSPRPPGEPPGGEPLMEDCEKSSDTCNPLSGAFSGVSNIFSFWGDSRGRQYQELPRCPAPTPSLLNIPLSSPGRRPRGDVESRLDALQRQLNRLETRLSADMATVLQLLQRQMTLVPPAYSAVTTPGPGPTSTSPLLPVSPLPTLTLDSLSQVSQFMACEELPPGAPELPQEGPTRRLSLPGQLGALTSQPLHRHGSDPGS

This assay concerns the target human ether-à-go-go-related gene (hERG) potassium channel (human, UniProt Q12809). As to the kind of experiment: primary screen, population patch clamp on CHO cells stably expressing hERG; higher = less effect of the substance.
Turning to `Cc1ccc2nc(C)n(-c3ccc(F)cc3)c(=O)c2c1`, the “hERG current change (%, negative = inhibition) at 10uM” value stood at 21.3%.
The figure for `N#Cc1c(N)c(C(=O)c2ccccc2)n2ccccc12` is 10.7%; for `CN(CC(=O)NC(=O)NCc1ccco1)Cc1nc2ccccc2c(=O)[nH]1` it is -3.41%; for `N/C(=N\OC(=O)CSc1ccccc1)c1ccncc1` it is 0.55%.
For the compound `Cc1ccc(SCC2=NNC(=O)C2)cc1`, the “hERG current change (%, negative = inhibition) at 10uM” value is listed as -3.78%.
For `CC(NC(=O)c1ccc(F)cc1Cl)C1CC2CCC1C2` (stereo not shown), the “hERG current change (%, negative = inhibition) at 10uM” value is reported as 4.99%.
As for `CCOc1ccc(Cl)cc1CNCCCSc1ncccn1`, the “hERG current change (%, negative = inhibition) at 10uM” value is listed as -37.3%.
Then `COc1cccc2c1OCC(C(=O)OCc1cccnc1)=C2`, with -17.4%.
Consider `COC(=O)c1c(SCc2cccc3ccccc23)nc(=O)[nH]c1C`, for which the “hERG current change (%, negative = inhibition) at 10uM” value is given as 7.87%.
The figure for `CCCCCn1c(=O)[nH]c2cc(C(=O)Nc3ccc(OC)cc3)ccc2c1=O` is 14.9%; for `CCCCOc1ccc(C(=O)NCC(=O)NC2CCN(Cc3ccccc3)CC2)cc1` it is -25.6%.
Then `O=C(NCCc1ccccc1)C1CCC(=O)N1CCc1ccccc1` (stereo not shown), with 8.78%.
The figure for `Cc1ccc(C(=O)N/C(=C\c2ccc(-c3ccc(Br)cc3)o2)C(=O)NC2CCS(=O)(=O)C2)cc1` (stereo not shown) is -5.68%; for `COc1cccc(CCN2CCC(CNS(=O)(=O)c3cc(-c4cc(C)no4)ccc3OC)CC2)c1` it is -74.9%.
Regarding `CN1CCN(c2ccc(NC(=O)CSc3ccccc3)cc2F)CC1`, the “hERG current change (%, negative = inhibition) at 10uM” value is reported as -68.4%.
The figure for `Cc1cc(C)cc(NC(=O)N2CCC(C(=O)c3ccc(F)cc3)CC2)c1` is -77.7%.
On to `CCCNC(=O)OC[C@H]1O[C@H](CCO/N=C/[C@@H](OC)[C@H](C)/C=C/CC(=O)OC)C=C[C@@H]1Oc1ccc(OC)cc1`, for which the “hERG current change (%, negative = inhibition) at 10uM” value is on record as -11.1%.
Consider `C=CCN1CCN(C(=O)c2cc3c(s2)CCC(CC)C3)CC1` (stereo not shown), for which the “hERG current change (%, negative = inhibition) at 10uM” value was -57.3%.
As for `Clc1ccc(OCCn2c(-c3ccco3)nc3ccccc32)cc1`, the “hERG current change (%, negative = inhibition) at 10uM” value was -26.7%.
On to `CC(=O)Nc1sc2c(c1C(=O)N1CCOCC1)CCCCC2`, for which the “hERG current change (%, negative = inhibition) at 10uM” value is reported as 17.9%.
Then `Cc1ccccc1NC(=S)N(Cc1cccnc1)Cc1ccccc1Cl`, with -11.6%; and `Cl.O=C1c2ccccc2C(=O)N1CC#CCN1CCN(C2CCCCC2)CC1`, with -40.8%; and `COc1ccccc1OCC(O)CN1CCOCC1` (stereo not shown), with 15.2%.
Regarding `CCN(CC)CC#CCC(O)(c1ccccc1)c1ccccc1`, the “hERG current change (%, negative = inhibition) at 10uM” value came to -25.1%.
`O=C(NCC(=O)N1CCCC1C(=O)O)OC1CCCCC1` (stereo not shown): the “hERG current change (%, negative = inhibition) at 10uM” value was -6.8%.
For `COc1cc(C(=O)Nc2nc3ccccc3[nH]2)ccc1OC(F)F`, the “hERG current change (%, negative = inhibition) at 10uM” value turned out to be 18%.
Then `CCC(C)(C)c1ccc(OCCCC[n+]2ccccc2)c(C(C)(C)CC)c1.[Br-]`, with -67.2%.
The figure for `O=C(c1ccc(Cl)c(S(=O)(=O)NCc2ccco2)c1)N1CCN(c2ccc(F)cc2)CC1` is -70.3%.
For `CCCC(=O)Nc1cccc(NC(=O)c2cccc([N+](=O)[O-])c2C)c1`, the “hERG current change (%, negative = inhibition) at 10uM” value was found to be -12.8%.
Then `NC(=O)C1CCN(CC(O)COc2ccc(-c3ccccc3)cc2)CC1` (stereo not shown), with -34.4%; and `CCN(CC)c1ccccc1`, with 12.7%.
Then `O=C(NCCCn1ccnc1)/C(=C\c1cccnc1)NC(=O)c1ccco1`, with -0.164%; and `CCNCc1cc(Br)c(OCC(=O)Nc2ccccc2)c(OC)c1.Cl`, with -19.8%; and `CN(C)CCN(Cc1ccccc1)c1ccccn1.Cl`, with -48.6%.
As for `CCN1CCN(CCCNC(=O)Cn2nc(C)n3nc(-c4ccccc4)cc3c2=O)CC1`, the “hERG current change (%, negative = inhibition) at 10uM” value was -11.1%.
For `CS(=O)(=O)c1ccc(Cl)c(NC(=O)c2cccc(N3C(=O)CCC3=O)c2)c1`, the “hERG current change (%, negative = inhibition) at 10uM” value is reported as 0.801%.
Consider `O=C(NNS(=O)(=O)c1ccc(C(F)(F)F)cc1)c1cnn(-c2ccccc2)c1C(F)(F)F`, for which the “hERG current change (%, negative = inhibition) at 10uM” value is recorded as 11.5%.
Then `CC(=O)Nc1ccc(S(=O)(=O)N2CCN(Cc3cccc([N+](=O)[O-])c3)CC2)cc1.O=C(O)C(=O)O`, with -3.41%.
Take `Cc1cc(N2CCCCC2)nc2ccccc12`: the “hERG current change (%, negative = inhibition) at 10uM” value is listed as -9.74%.
Turning to `COc1ccccc1-c1cc(C(=O)NCCCN2CCOCC2)no1`, the “hERG current change (%, negative = inhibition) at 10uM” value was found to be -28%.
For the compound `CCC1(CC)NC(=O)N(CC(=O)N2CCN(S(=O)(=O)c3cccc(F)c3)CC2)C1=O`, the “hERG current change (%, negative = inhibition) at 10uM” value is reported as 7.12%.
Turning to `CN(C)S(=O)(=O)c1ccc(Cl)c(NC(=O)COC(=O)/C=C/c2ccc3ccccc3n2)c1`, the “hERG current change (%, negative = inhibition) at 10uM” value is reported as 1.53%.
Then `CCC(=O)Nc1nnc(S(=O)(=O)N2CCCC2)s1`, with 8.85%.

The record behind these values is article PMC4336329 (PLoS ONE, 2015).
